Among the data in PubChem BioAssay (Tox21) are Potency and outcome values, retold here.

Assay [1] is described as follows: qHTS assay to identify small molecule antagonists of the glucocorticoid receptor (GR) signaling pathway - cell viability counter screen (AID 720693). Note: nearly all actives have a fitted effect of over 55% in size. A general note: In qHTS, concentration-response curves come from the screen itself.
The nature of assay [2]: qHTS assay for identifying genotoxic compounds that show differential cytotoxicity against isogenic chicken DT40 cell lines with known DNA damage response pathways - wild type cell line (AID 743012). Note: nearly all actives have a fitted effect of over 60% in size. Note: potency is the fitted concentration of half-maximal effect. An outline of the steps: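 Parental DNA repair-proficient DT40 cells, 300 per well, were pre-incubated ~0.5 h at 37 C/5% CO2, pin-dosed with compounds in DMSO, then incubated 40 h. Viability was read as CellTiter-Glo luminescence after 30 min at room temperature.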

A short description of assay [3]: qHTS assay for identifying genotoxic compounds that show differential cytotoxicity against isogenic chicken DT40 cell lines with known DNA damage response pathways - Rev3 mutant cell line (AID 743014). Note: nearly all actives have a fitted effect of over 55% in size. Note: potency is the fitted concentration of half-maximal effect.
A short description of assay [4]: qHTS assay for identifying genotoxic compounds that show differential cytotoxicity against isogenic chicken DT40 cell lines with known DNA damage response pathways - Rad54/Ku70 mutant cell line (AID 743015). Note: nearly all actives have a fitted effect of over 60% in size. Note: potency is the fitted concentration of half-maximal effect.
The nature of assay [5]: qHTS assay to identify small molecule antagonists of the androgen receptor (AR) signaling pathway - cell viability counter screen (AID 743033; note: nearly all actives have a fitted effect of over 45% in size).
Assay [6] deals with Androgen receptor (Homo sapiens) (UniProt P10275). Briefly: qHTS assay to identify small molecule antagonists of the androgen receptor (AR) signaling pathway (AID 743035; active = well fitted inhibition curve with a large enough effect in the signal ratio in the repeat runs, not every such curve was filed as active; the % refers to the signal ratio). An outline of the steps:
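HEK293 cells stably carrying a UAS-driven beta-lactamase reporter (AR-UAS-bla GripTite) were plated for 4 h at 37C, then given compound and the agonist R1881 and incubated 16 h. Reporter activity was read by LiveBLAzer B/G FRET fluorescence after 2 h at room temperature.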

The target is the same in assay [7]. Briefly: qHTS assay to identify small molecule agonists of the androgen receptor (AR) signaling pathway (AID 743036; active = well fitted activation curve with a large enough effect in the signal ratio in the repeat runs, with a control signal flat, not every such curve was filed as active; the % refers to the signal ratio). In short, it runs like this:
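Fluorescence from a beta-lactamase FRET substrate served as read-out in AR-UAS-bla GripTite HEK293 cells. Cells were treated with DMSO-dissolved compounds for 16 h at 37C, then with LiveBLAzer B/G substrate for 2 h at room temperature.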

The target is the same in assay [8]. Put plainly: qHTS assay to identify small molecule agonists of the androgen receptor (AR) signaling pathway using the MDA cell line (AID 743040; note: nearly all actives have a fitted effect of over 20% in size; note: potency is the fitted concentration of half-maximal effect). In short, it runs like this: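 Cells plated, 5 h at 37C/0% CO2; compound or DMSO pinned; 16 h at 37C; ONE-Glo added; luminescence measured after 30 min at room temperature. Reporter line: MDA-kb2 with MMTV-luciferase responsive to AR and GR.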

Assay [9] shares this target. Put plainly: qHTS assay to identify small molecule antagonists of the androgen receptor (AR) signaling pathway using the MDA cell line (AID 743042; note: nearly all actives have a fitted effect of over 55% in size). An outline of the steps: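 Antagonist mode: compounds plus R1881 agonist added to MDA-kb2 AR-luc cells, incubated 16 h at 37C. Luciferase reporter luminescence quantified, with multiplexed CellTiter-Fluor readout for cell viability.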

A short description of assay [10]: qHTS assay to identify small molecule antagonists of the androgen receptor (AR) signaling pathway using the MDA cell line - cell viability counter screen (AID 743041; note: nearly all actives have a fitted effect of over 45% in size). In short, it runs like this:
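Cells were plated at 3,000 per well and left 5 h. Compounds in DMSO were then pinned in, followed by R1881. After 16 h at 37C, CellTiter-Fluor fluorescence gave viability.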

Several values for one entry are separate records, joined by “and”; a condition that tells them apart may be missing. Equal values may be shown once. Results filed as inconclusive are left out. A structure can be active in one record and inactive in another. Activity calls are given as the source filed them. Unless noted, calls come from the whole dose curve; as a rule, active = well fitted curve in the direction sought with a large enough effect in the repeat runs; inconclusive = weak or mixed curves; inactive = no such curve, though single readings can be large; an effect the other way counts as inactive or inconclusive.

Sequence of Androgen receptor (Homo sapiens) (P10275 whole entry, looked up): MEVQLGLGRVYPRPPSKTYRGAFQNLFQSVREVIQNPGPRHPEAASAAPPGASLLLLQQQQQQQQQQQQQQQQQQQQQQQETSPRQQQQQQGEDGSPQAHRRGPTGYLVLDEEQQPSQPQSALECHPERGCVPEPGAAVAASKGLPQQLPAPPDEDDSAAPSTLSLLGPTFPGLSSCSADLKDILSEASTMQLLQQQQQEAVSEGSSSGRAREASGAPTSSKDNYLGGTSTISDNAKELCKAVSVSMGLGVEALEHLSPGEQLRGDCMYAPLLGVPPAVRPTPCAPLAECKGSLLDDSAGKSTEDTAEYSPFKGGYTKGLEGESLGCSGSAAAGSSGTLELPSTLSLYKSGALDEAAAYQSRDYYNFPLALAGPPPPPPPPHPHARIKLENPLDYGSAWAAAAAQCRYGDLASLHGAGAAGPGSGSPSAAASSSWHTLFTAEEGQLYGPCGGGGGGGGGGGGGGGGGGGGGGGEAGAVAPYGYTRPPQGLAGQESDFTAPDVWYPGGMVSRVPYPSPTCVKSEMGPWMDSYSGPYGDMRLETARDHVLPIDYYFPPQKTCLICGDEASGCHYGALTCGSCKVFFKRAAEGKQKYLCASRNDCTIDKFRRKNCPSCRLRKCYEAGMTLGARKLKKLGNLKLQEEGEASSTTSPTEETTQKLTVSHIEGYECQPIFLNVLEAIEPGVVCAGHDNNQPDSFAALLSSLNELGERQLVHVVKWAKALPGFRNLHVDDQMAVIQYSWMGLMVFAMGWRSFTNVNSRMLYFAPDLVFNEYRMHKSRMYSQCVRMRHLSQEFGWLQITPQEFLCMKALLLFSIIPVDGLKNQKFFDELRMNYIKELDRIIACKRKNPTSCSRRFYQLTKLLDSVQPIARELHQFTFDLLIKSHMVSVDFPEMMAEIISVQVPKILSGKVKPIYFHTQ

For `Nc1ccc(C(=O)O)cc1`, the Potency entry in assay [1], in assay [2], in assay [3] and in assay [4] was “inactive” throughout. The result in assay [5] was inactive.

As to `CC(C)(Oc1ccc(C2CC2(Cl)Cl)cc1)C(=O)O` (stereo not drawn), the Potency entry in assay [1], in assay [2], in [3], in [4] and in assay [8] was “inactive” in each case. The result in assay [5], in assay [6], in assay [7] and in assay [9] was inactive.

Regarding `O=NO`, the Potency result in [1], in assay [2], in assay [3] and in assay [4] was “inactive” each time. In addition, the result in [5] was inactive.

With `NC(N)=O`, the Potency result in [1] is “inactive”. In addition, the Potency entry in [2] is “inactive and 24.3 µM (active)”; in assay [3], “inactive and 17.2 µM (active)”; in assay [4], “inactive and 21.7 µM (active)”. The compound was called inactive in assay [5].

Take `CNC[C@H](O)c1cccc(O)c1`: the Potency entry in [1], in assay [2], in [3], in [4] and in [10] was “inactive” in each case. Further, in assay [5], the call was inactive.

Consider `OCCc1ccccc1`, for which the Potency result in [1], in [2], in assay [3], in assay [4] and in assay [10] was “inactive” throughout. The compound was classed as inactive in assay [5].

On to `Cc1ccc(O)cc1`, for which the Potency result in assay [1], in assay [2], in assay [3], in assay [4] and in assay [8] was “inactive” throughout. Also, the result in assay [5], in [6], in assay [7] and in [9] was inactive.

As to `CC(=O)NS(=O)(=O)c1ccc(N)cc1`, the Potency entry in assay [1], in [2], in assay [3], in [4] and in assay [10] was “inactive” in each case. In assay [5], the compound was classed as inactive.

Turning to `Cn1cc[nH]c1=S`, the Potency result in assay [1], in [2], in [3], in assay [4] and in assay [10] was “inactive” each time. Also, in assay [5], the result was inactive.

Regarding `Cn1c(=O)c2[nH]cnc2n(C)c1=O`, the Potency result in [1] and in assay [10] was “inactive” each time. In addition, the outcome in assay [5] was inactive.

For the compound `Cc1ccc(S(=O)(=O)NC(=O)NN2CCCCCC2)cc1`, the Potency entry in assay [1], in assay [2], in assay [4] and in assay [10] was “inactive” throughout. Also, the Potency result in [3] was “inactive and 68.6 µM (active)”. For the same compound, the outcome in assay [5] was inactive.

For `CCCN(CCC)S(=O)(=O)c1ccc(C(=O)O)cc1`, the Potency entry in assay [1], in [2], in [3] and in assay [4] was “inactive” throughout. The compound was called inactive in [5], in [6], in [7] and in [9].

With `Oc1ccc(/C=C/c2cc(O)cc(O)c2)cc1`, in assay [1], the Potency result was “inactive”. Further, the Potency was 7.17 µM (active) and 30.6 µM (active) in assay [2]; 7.17 µM (active) and 15.5 µM (active) and 21.7 µM (active) in assay [3]; 9.02 µM (active) and 27.6 µM (active) and 30.6 µM (active) in assay [4]; 6.92 µM (active) and 2.73 µM (active) in assay [8]. Further, the call in [5] and in assay [9] was inactive.

With `Nc1ccc(S(=O)(=O)c2ccc(N)cc2)cc1`, the Potency entry in assay [1], in assay [2], in [3], in assay [4] and in [10] was “inactive” in each case. Further, the compound was classed as inactive in assay [5].

Consider `CCCCOC(=O)CC(CC(=O)OCCCC)(OC(C)=O)C(=O)OCCCC`, for which the Potency entry in assay [1], in assay [3] and in [10] was “inactive” in each case. The Potency entry in assay [4] is “inactive and 54.5 µM (active)”. The compound was called inactive in assay [5].

For the compound `CCCCC(CC)COC(=O)/C=C/c1ccc(OC)cc1` (stereo not drawn), the Potency entry in assay [1], in assay [2], in assay [3], in assay [4] and in assay [8] was “inactive” in each case. Besides, the outcome in [5], in assay [6], in assay [7] and in assay [9] was inactive.

In the case of `C[C@]12C=CC(=O)C=C1CC[C@@H]1[C@@H]2[C@@H](O)C[C@@]2(C)[C@H]1CC[C@]2(O)C(=O)CO`, the Potency result in assay [1], in assay [2], in [3] and in [10] was “inactive” throughout. The outcome in [5] was inactive.

In the case of `O=C(O)CCCCC(=O)O`, the Potency entry in assay [1] and in assay [10] was “inactive” throughout. Besides, the compound was called inactive in assay [5].

Consider `O=C(O)CS`, for which the Potency result in assay [1] and in [10] was “inactive” in each case. Further, the Potency result in assay [2] was “inactive and 61.6 µM (active)”; in [3], “inactive and 43.6 µM (active)”; in assay [4] it was “inactive and 12.3 µM (active)”. The compound was called inactive in assay [5].

On to `O=C(O)CCC(=O)O`, for which the Potency entry in assay [1], in assay [2], in assay [3], in [4] and in assay [10] was “inactive” each time. Besides, the outcome in assay [5] was inactive.

`CC(=O)Nc1nnc(S(N)(=O)=O)s1`: the Potency entry in [1], in assay [2], in assay [3], in [4] and in [10] was “inactive” each time. Besides, in [5], the compound was classed as inactive.

Take `NC(=O)NC1NC(=O)NC1=O` (stereo not drawn): the Potency result in assay [1], in [2], in [3], in [4] and in [10] was “inactive” in each case. Also, the compound was classed as inactive in assay [5].

Take `OC(Cn1cncn1)(Cn1cncn1)c1ccc(F)cc1F`: the Potency result in [1], in [2], in assay [3], in assay [4] and in assay [10] was “inactive” each time. The result in assay [5] was inactive.

Consider `Cc1noc(NS(=O)(=O)c2ccc(N)cc2)c1C`, for which the Potency result in [1], in [2], in [3], in assay [4] and in assay [10] was “inactive” throughout. Moreover, the call in assay [5] was inactive.

As for `NC(N)=NC(=O)c1nc(Cl)c(N)nc1N`, the Potency result in assay [1], in assay [2], in assay [3], in [4] and in assay [10] was “inactive” in each case. Further, in assay [5], the compound was classed as inactive.

As for `Cc1cn([C@H]2C[C@H](N=[N+]=[N-])[C@@H](CO)O2)c(=O)[nH]c1=O`, the Potency entry in assay [1] and in assay [10] was “inactive” each time. Moreover, the compound was classed as inactive in [5].

Consider `CC(O)CN(CCN(CC(C)O)CC(C)O)CC(C)O` (stereo not drawn), for which the Potency entry in assay [1], in assay [2], in [3], in assay [4] and in [10] was “inactive” each time. Besides, the call in assay [5] was inactive.

Consider `NS(=O)(=O)c1cc(C(=O)O)c(NCc2ccco2)cc1Cl`, for which the Potency entry in [1], in assay [2], in [3], in [4] and in assay [10] was “inactive” in each case. Moreover, the outcome in assay [5] was inactive.

As to `O=S(=O)(O)NC1CCCCC1`, the Potency result in [1], in assay [2], in [3], in assay [4] and in [10] was “inactive” throughout. The call in assay [5] was inactive.

With `Nc1ccc(S(=O)(=O)Nc2nccs2)cc1`, the Potency result in assay [1], in [2], in assay [3], in [4] and in [10] was “inactive” each time. Further, the compound was classed as inactive in [5].

As for `O=C(c1ccccc1)c1ccccc1`, the Potency entry in assay [1] is “inactive”. The compound was classed as inactive in assay [5], in [6], in assay [7] and in assay [9].
